# Screening results as filed in PubChem BioAssay.
# Most compounds without a hit are left out; they make up all but 8.9% or so of the library.
# MCF10A rerep: inducers of DNA re-replication in MCF 10A breast cells; MCF 10A DNA re-replication, Hoechst nuclear intensity, 48 h; AID 624296; 2.9% of 350,000 active; Potency, µM (highest dose often 46.1 µM), for the others: at the top dose activity, positive = re-replication, usual class: activators; also: potency is read from the fitted curve at half-maximal effect; % of control where 0% means no effect; nearly all actives have a fitted effect of over 50% in size
# DRD3 antagonist: antagonists of human D3 dopamine receptor; D3R cells, DiscoveRx beta-arrestin luminescence, antagonist mode; hits give low values; P35462; 2.5% of 360,000 active; max response, negative = inhibition, %; AID 652054; in the data active = max response below about -50%; inconclusive = no clear call, values can overlap the other calls; also: % is scaled to controls: 0 for no effect and ±100 for the full control effect
# Target sequence (P35462 whole entry, looked up): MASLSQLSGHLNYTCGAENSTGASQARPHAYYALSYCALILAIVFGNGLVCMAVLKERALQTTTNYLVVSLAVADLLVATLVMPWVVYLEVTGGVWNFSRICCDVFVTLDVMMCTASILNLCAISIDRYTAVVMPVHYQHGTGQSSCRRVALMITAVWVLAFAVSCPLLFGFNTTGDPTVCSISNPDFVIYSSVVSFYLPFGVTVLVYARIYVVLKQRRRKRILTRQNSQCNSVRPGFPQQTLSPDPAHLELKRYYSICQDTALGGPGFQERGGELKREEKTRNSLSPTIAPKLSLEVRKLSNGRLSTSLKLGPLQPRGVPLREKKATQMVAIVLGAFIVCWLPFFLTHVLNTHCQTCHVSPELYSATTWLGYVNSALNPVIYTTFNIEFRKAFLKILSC
#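 Cells expressing the human receptor were seeded at 1500 cells/well, incubated overnight at 37 degrees C in 5% CO2, then exposed to library compounds with dopamine controls for 90 minutes at 37 degrees C before luminescent detection.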
# SW480 rerep: induces DNA re-replication in SW480 colon adenocarcinoma cells. SW480 DNA re-replication, Hoechst DNA content imaging, 48 h. Potency, µM (highest dose often 46.1 µM), for the others: at the highest dose re-replication activation, usual class: activators. 1.8% of 340,000 active. AID 624297; also: potency is read from the fitted curve at half-maximal effect; % of control where 0% means no effect; nearly all actives have a fitted effect of over 55% in size
#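 Quantitative HTS format with DMSO vehicle controls; 48 hr drug incubation at 37 C, then 40 min Hoechst staining and scanning imager measurement at 405 nm excitation.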
# DRD3 agonist: activates the human D3 dopamine receptor; P35462; D3R DiscoveRx beta-arrestin cells, luminescence, 90 min; max activation, %; 0.58% of 410,000 active; AID 652048; in the data active = max activation above about 30%; also: 0% is about no effect
#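 Agonist mode: compounds and dopamine controls were applied to plated cells for 90 min at 37 degrees C after an overnight attachment at 1500 cells/well. Luminescent read-out followed 30 - 60 minutes at room temperature with DiscoveRx detection reagent.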
# KB-V1 MDR tox: KB-V1 MDR subline cytotoxicity; Potency, µM (series often up to 46.1 µM), hits mostly cytotoxic; KB-V1 MDR cells viability, CellTiter-Glo, 72 h; 3.4% of 400,000 active; also: potency is read from the fitted curve at half-maximal effect; % is scaled to controls: 0 for no effect and ±100 for the full control effect; nearly all actives have a fitted effect of over 60% in size
#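 Potencies derive from concentration-effect curves fitted to normalized luminescence (CellTiter-Glo) of KB-V1 cells treated for 72 h at 37 degrees C in phenol-red-free DMEM containing 10% FBS.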
# KB-3-1 tox: KB-3-1 parental cell cytotoxicity | KB-3-1 viability, CellTiter-Glo ATP luminescence, 72 h | Potency, µM (top dose mostly 46.1 µM), actives largely listed as cytotoxic | 1.4% of 400,000 active | AID 1347075; also: potency is read from the fitted curve at half-maximal effect; % is scaled to controls: 0 for no effect and ±100 for the full control effect; nearly all actives have a fitted effect of over 60% in size
#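 Cytotoxicity in the drug-sensitive parental line KB-3-1 was scored as loss of CellTiter-Glo luminescence following 72 h incubation with compound. Values come from curve fitting of normalized concentration-response data.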
# * marks the source's active call; other numbers are inactive results; i = inactive; ? = inconclusive; . = no result shown; [ ] = remark or other dose. Unless noted, calls follow the shape of the dose curve; as a rule, active = well fitted curve in the direction sought with a large enough effect; inconclusive = small, poorly fitted or top-dose-only effect, or another doubt; inactive = no such curve, though single readings can be large; an effect the other way counts as inactive or inconclusive.
SMILES,MCF10A rerep,DRD3 antagonist,SW480 rerep,DRD3 agonist,KB-V1 MDR tox,KB-3-1 tox
O=c1[nH]c(-c2ccccn2)nc2ccccc12,?,-74*,?,-9,i,?
CCOC(=O)c1[nH]c(C)c(CCC(=O)Nc2ccccc2OCC)c1C,.,.,.,5,i,i
O=C(CSC(=S)N1CCCCC1)Nc1nc(-c2ccccc2)c(-c2ccccc2)o1,6%,-52*,12%,-40,23µM*,i
Cc1ccc(-n2nc(C(=O)NC(C)C)c(=O)n(C)c2=O)cc1,.,.,.,-7,i,i
COc1ccc(C2=NOC(C(=O)NCC(C)C)C2)cc1 (configuration not stated),2%,-90*,-3%,-2,i,i
Cc1oc(-c2cccc(Br)c2)nc1CN1CCC(C(=O)NCc2ccccc2)CC1,.,.,.,-21,i,i
Cc1ccc(C(=O)Nc2ccc3c(c2)N(C)C(=O)c2ccccc2S3)cc1,.,.,.,-7,?,16µM*
CN(C)CCN(C)C1CN(Cc2ccc([N+](=O)[O-])cc2)S(=O)(=O)C1 (configuration not stated),.,-20,.,-9,i,i
C[C@H](CO)N1C[C@H](C)[C@@H](CN(C)S(=O)(=O)c2ccccc2)Oc2c(NC(=O)NC3CCCCC3)cccc2C1=O,-1%,0,0%,-9,i,i
CCCOc1ccc(CNC(=O)c2[nH]c3cc(OC)ccc3c2Sc2ccccc2)cc1,.,.,.,-9,i,i
O=C(Cn1nc(Cc2cccnc2)c2ccccc2c1=O)Nc1ccc(F)c(Cl)c1,.,.,.,39*,.,.
COc1ccc(C)cc1NC(=O)C(=O)NCCc1csc(-c2ccc(C)cc2)n1,.,.,.,11,.,.
COc1ccc(/C=C/C(=O)c2cc(F)ccc2OC(=O)c2ccccc2C)cc1OC,1.2µM*,6,1.2µM*,2,i,?
C#CCNC(=O)C1CCN(c2ccc(S(=O)(=O)N3CCOCC3)cc2Cl)CC1,3%,-19,9%,-10,?,?
CCOC(=O)c1cc(-c2ccc(OC)cc2)n(CCC(=O)Nc2nc3ccc(OCC)cc3s2)c1C,.,.,.,12,.,.
CC(C)(C)c1ccc(-c2noc(-c3ccc4c(c3)CCO4)n2)cc1,?,16,4.6µM*,16,?,i
O=C(COC(=O)c1cc(Br)ccc1O)NNC(=O)c1ccc(Cl)cc1,0%,?,-6%,-9,i,i
Cc1cc(C)c2c(CN3CCN(C/C=C/c4ccccc4)CC3)cc(=O)oc2c1,17%,-64*,5%,-2,?,i
O=C(Nc1cc(C(F)(F)F)ccc1-n1cncn1)c1ccc([N+](=O)[O-])o1,?,-6,9.2µM*,0,?,21µM*
COc1cccc(-c2nnc(NC(=O)c3ccc4ncsc4c3)o2)c1,6.5µM*,-20,-12%,-5,?,?
COc1ccc(/C=C2\CCc3ccccc3C2=O)cc1OC,?,7,?,3,16µM*,i
CC(=O)Nc1ccc(-c2ccnc3c2CC(C)(C(=O)Nc2ccc4c(c2)OCO4)O3)cc1 (configuration not stated),.,0,.,-15,i,18µM*
Cc1cccc(C)c1Cn1c(C)c(C(=O)NCc2ccc(C#N)cc2)sc1=O,.,?,.,2,18µM*,?
O=C(O)c1ccc(S(=O)(=O)c2ccc3c(c2)C(=O)N(NC(=O)c2ccncc2)C3=O)cc1,6%,-56*,5%,-3,i,i
COCCNC(=O)C(C)OC(=O)C1=Cc2ccccc2OC1 (configuration not stated),1%,5,-2%,2,i,i
SMILES,MCF10A rerep,DRD3 antagonist,SW480 rerep,DRD3 agonist,KB-V1 MDR tox,KB-3-1 tox
COc1ccccc1Nc1nc(-c2c(C)[nH]c3ccccc23)cs1,5.8µM*,-21,10µM*,-6,i,i
Cc1ccc2c(C)ccnc2c1,.,.,.,.,i,i
O=C(O)c1cc2c(s1)-c1ccccc1CC2,3%,-25,1%,-17,i,i
Cc1ccc(C)c(N2CCN(S(=O)(=O)c3cc(Br)cc4c3N(C(=O)C3CC3)CC4)CC2)c1,.,.,.,2,i,i
O=C(COc1ccc2ccccc2c1)Nc1ccc(Br)cc1C(=O)O,9.2µM*,-10,-3%,-2,i,?
Cc1ccc(NC(=O)CCNC(=O)c2ccccc2Cl)cc1S(=O)(=O)N(C)C,0%,9,-3%,-2,i,i
Cc1ccc(CN2CCC(C)(Oc3ccc(Cl)cc3)C2)cc1 (configuration not stated),.,-95*,.,-15,?,i
O=C(Nc1ccc(Cl)cn1)c1ccc(-c2ccc(Cl)c(Cl)c2)o1,18µM*,0,1%,0,i,i
CCCC[n+]1c(/C=C/c2c(OC)cc(OC)cc2OC)ccc2ccccc21,.,.,.,.,i,i
COCC(=O)OC1CCn2c1nc1c2C(=O)C(C)=C(NC(C)=O)C1=O (configuration not stated),9.2µM*,-10,1.5µM*,-3,i,?
COc1ccc(OC)c(Nc2cc(C)nc3ccccc23)c1,?,25,18%,4,18µM*,?
Cc1ccc(NC(=O)c2ccco2)c(NC(=O)COc2ccccc2)c1,-21%,15,-43%,0,i,i
Cc1cccc(Nc2ccccc2C(=O)OCC(=O)NCc2ccco2)c1C,?,37,?,26,13µM*,?
O=C(Cn1ncc(Cl)c(Cl)c1=O)c1ccc2c(c1)OCCO2,2.9µM*,-54*,?,-13,21µM*,?
Cc1ccc(Sc2ncccc2N)cc1,?,-5,21µM*,-8,i,i
COCCOC(=O)C1=C(C)N=C2SCCC(=O)N2C1c1ccc(OCc2ccccc2)c(OC)c1 (configuration not stated),.,.,.,7,i,i
CCCC(=O)Nc1cc(-c2nn(C)c(=O)c3ccccc23)ccc1OC,18%,-27,-5%,-3,?,?
CCc1nn(CCCC(=O)NCc2ccc(OC)c(OC)c2)c(=O)c2cc3occc3n12,.,.,.,2,.,.
COc1ccc(OC)c(-n2c(N)c(C(=O)NCC3CCCO3)c3nc4ccccc4nc32)c1 (configuration not stated),8.2µM*,14,16µM*,1,i,i
